The values below come from PMC12820563, “FoxP3 forms a head-to-head dimer in vivo and stabilizes its multimerization on adjacent microsatellites”.

Over roughly 16,000 sequences, “rpm ratio (pull-down/input)” has its median near 0.94; the highest 2% begin near 1.7. This excerpt belongs to a sample that is enriched for the highest values.

The target of this test is T1, MBP-FoxP1dN (Mus musculus, UniProt P58462 326-579).
T1 sequence: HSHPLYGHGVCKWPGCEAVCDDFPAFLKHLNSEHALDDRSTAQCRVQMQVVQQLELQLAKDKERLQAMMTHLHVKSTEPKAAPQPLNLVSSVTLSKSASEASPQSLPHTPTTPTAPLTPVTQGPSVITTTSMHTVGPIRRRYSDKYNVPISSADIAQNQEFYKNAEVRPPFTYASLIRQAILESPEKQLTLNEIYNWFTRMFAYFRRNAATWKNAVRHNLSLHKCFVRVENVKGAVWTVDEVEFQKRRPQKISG
Kind of test: PD-seq (MBP pull-down with sequencing); 20 mM Tris-HCl pH 7.5, 100 mM NaCl, 1.5 mM MgCl2, 0.4 uM protein, 0.1 uM dsDNA library, 30 min, room temperature, amylose pull-down; high values mean tight binding. The note with it: protein: recombinant; tags: His6-MBP; chain copies: 2; dsDNA, one strand shown. Put shortly:
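His6-MBP-tagged mouse FoxP3 or FoxP1 fragment lacking the N-terminus, expressed in E. coli, was mixed at 0.4 µM with 0.1 µM Klenow-filled double-stranded degenerate DNA library. Incubation was 30 min at room temperature in Tris pH 7.5 buffer with NaCl and MgCl2. Complexes were caught on amylose resin and washed three times; DNA was released with proteinase K, PCR-barcoded and Illumina-sequenced. Binding is reads-per-million enrichment, pull-down over input, with replicates pooled.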
For “GATGATTGTTCTCCCAGCTGATGAATTTCAGCTGTCGAGTAAACAAATTTTCCTAATCTTTCTGTTCAAGCGCCATCTAC”, the binding signal was 0.889 RPM ratio (pull-down/input).

As to “GATGATTGTTCTCCCAGCTGATGAATTGCTGATGTCGAGTAAACAAATTTTCCTAATCTTTCTGTTCAAGCGCCATCTAC”, the binding signal was 1.22 RPM ratio (pull-down/input).

Turning to “GATGATTGTTCTCCCAGCTGATGAATTTGCAACATCGAGTAAACAAATTTTCCTAATCTTTCTGTTCAAGCGCCATCTAC”, the binding signal is 1.7 RPM ratio (pull-down/input).

Take “GATGATTGTTCTCCCAGCTGATGAATTAGTTAGTTCGAGTAAACAAATTTTCCTAATCTTTCTGTTCAAGCGCCATCTAC”: the binding signal is 0.968 RPM ratio (pull-down/input).

On to “GATGATTGTTCTCCCAGCTGATGAATTTACCAAATCGAGTAAACAAATTTTCCTAATCTTTCTGTTCAAGCGCCATCTAC”, for which the binding signal is 1.65 RPM ratio (pull-down/input).

Take “GATGATTGTTCTCCCAGCTGATGAATTTTAGTTATCGAGTAAACAAATTTTCCTAATCTTTCTGTTCAAGCGCCATCTAC”: the binding signal is 1.18 RPM ratio (pull-down/input).

Take “GATGATTGTTCTCCCAGCTGATGAATTGTGTGTGTCGAGTAAACAAATTTTCCTAATCTTTCTGTTCAAGCGCCATCTAC”: the binding signal is 1.52 RPM ratio (pull-down/input).

In the case of “GATGATTGTTCTCCCAGCTGATGAATTCCGTCCTTCGAGTAAACAAATTTTCCTAATCTTTCTGTTCAAGCGCCATCTAC”, the binding signal is 0.801 RPM ratio (pull-down/input).

Consider “GATGATTGTTCTCCCAGCTGATGAATTTTTTTTCTCGAGTAAACAAATTTTCCTAATCTTTCTGTTCAAGCGCCATCTAC”, for which the binding signal is 0.756 RPM ratio (pull-down/input).

Take “GATGATTGTTCTCCCAGCTGATGAATTGCATTCTTCGAGTAAACAAATTTTCCTAATCTTTCTGTTCAAGCGCCATCTAC”: the binding signal was 1.61 RPM ratio (pull-down/input).

Take “GATGATTGTTCTCCCAGCTGATGAATTTGATTTATCGAGTAAACAAATTTTCCTAATCTTTCTGTTCAAGCGCCATCTAC”: the binding signal was 1.23 RPM ratio (pull-down/input).

Regarding “GATGATTGTTCTCCCAGCTGATGAATTTTAGGGGTCGAGTAAACAAATTTTCCTAATCTTTCTGTTCAAGCGCCATCTAC”, the binding signal is 0.805 RPM ratio (pull-down/input).

For the sequence “GATGATTGTTCTCCCAGCTGATGAATTTGCTATGTCGAGTAAACAAATTTTCCTAATCTTTCTGTTCAAGCGCCATCTAC”, the binding signal is 1.06 RPM ratio (pull-down/input).

As for “GATGATTGTTCTCCCAGCTGATGAATTATTGCTTTCGAGTAAACAAATTTTCCTAATCTTTCTGTTCAAGCGCCATCTAC”, the binding signal was 1.74 RPM ratio (pull-down/input).

Turning to “GATGATTGTTCTCCCAGCTGATGAATTTCTGTCGTCGAGTAAACAAATTTTCCTAATCTTTCTGTTCAAGCGCCATCTAC”, the binding signal was 0.96 RPM ratio (pull-down/input).

Turning to “GATGATTGTTCTCCCAGCTGATGAATTATACAGCTCGAGTAAACAAATTTTCCTAATCTTTCTGTTCAAGCGCCATCTAC”, the binding signal is 1.03 RPM ratio (pull-down/input).

For “GATGATTGTTCTCCCAGCTGATGAATTATCCCTGTCGAGTAAACAAATTTTCCTAATCTTTCTGTTCAAGCGCCATCTAC”, the binding signal is 0.907 RPM ratio (pull-down/input).

Take “GATGATTGTTCTCCCAGCTGATGAATTTACTGTTTCGAGTAAACAAATTTTCCTAATCTTTCTGTTCAAGCGCCATCTAC”: the binding signal was 1.35 RPM ratio (pull-down/input).

For the sequence “GATGATTGTTCTCCCAGCTGATGAATTTTGCTCCTCGAGTAAACAAATTTTCCTAATCTTTCTGTTCAAGCGCCATCTAC”, the binding signal was 0.907 RPM ratio (pull-down/input).

In the case of “GATGATTGTTCTCCCAGCTGATGAATTTTTTTGTTCGAGTAAACAAATTTTCCTAATCTTTCTGTTCAAGCGCCATCTAC”, the binding signal is 0.971 RPM ratio (pull-down/input).

“GATGATTGTTCTCCCAGCTGATGAATTTGTGTAATCGAGTAAACAAATTTTCCTAATCTTTCTGTTCAAGCGCCATCTAC”: the binding signal is 1.97 RPM ratio (pull-down/input).

Consider “GATGATTGTTCTCCCAGCTGATGAATTAGAAAGGTCGAGTAAACAAATTTTCCTAATCTTTCTGTTCAAGCGCCATCTAC”, for which the binding signal was 0.826 RPM ratio (pull-down/input).

For the sequence “GATGATTGTTCTCCCAGCTGATGAATTCCTGTTGTCGAGTAAACAAATTTTCCTAATCTTTCTGTTCAAGCGCCATCTAC”, the binding signal is 2.34 RPM ratio (pull-down/input).

Turning to “GATGATTGTTCTCCCAGCTGATGAATTTTTGATGTCGAGTAAACAAATTTTCCTAATCTTTCTGTTCAAGCGCCATCTAC”, the binding signal is 1.3 RPM ratio (pull-down/input).

For the sequence “GATGATTGTTCTCCCAGCTGATGAATTGAGCAGATCGAGTAAACAAATTTTCCTAATCTTTCTGTTCAAGCGCCATCTAC”, the binding signal was 0.835 RPM ratio (pull-down/input).

Consider “GATGATTGTTCTCCCAGCTGATGAATTACTAAAATCGAGTAAACAAATTTTCCTAATCTTTCTGTTCAAGCGCCATCTAC”, for which the binding signal was 1.34 RPM ratio (pull-down/input).

As for “GATGATTGTTCTCCCAGCTGATGAATTTGTGTTTTCGAGTAAACAAATTTTCCTAATCTTTCTGTTCAAGCGCCATCTAC”, the binding signal was 2.61 RPM ratio (pull-down/input).

Regarding “GATGATTGTTCTCCCAGCTGATGAATTGCAACCATCGAGTAAACAAATTTTCCTAATCTTTCTGTTCAAGCGCCATCTAC”, the binding signal is 1.45 RPM ratio (pull-down/input).

Regarding “GATGATTGTTCTCCCAGCTGATGAATTCTTATTTTCGAGTAAACAAATTTTCCTAATCTTTCTGTTCAAGCGCCATCTAC”, the binding signal is 2.25 RPM ratio (pull-down/input).

As to “GATGATTGTTCTCCCAGCTGATGAATTCTGTAAATCGAGTAAACAAATTTTCCTAATCTTTCTGTTCAAGCGCCATCTAC”, the binding signal is 1.18 RPM ratio (pull-down/input).

For the sequence “GATGATTGTTCTCCCAGCTGATGAATTTCTTTTGTCGAGTAAACAAATTTTCCTAATCTTTCTGTTCAAGCGCCATCTAC”, the binding signal was 0.952 RPM ratio (pull-down/input).

With “GATGATTGTTCTCCCAGCTGATGAATTTGGCGTCTCGAGTAAACAAATTTTCCTAATCTTTCTGTTCAAGCGCCATCTAC”, the binding signal was 0.85 RPM ratio (pull-down/input).

As for “GATGATTGTTCTCCCAGCTGATGAATTATTATGTTCGAGTAAACAAATTTTCCTAATCTTTCTGTTCAAGCGCCATCTAC”, the binding signal was 1.69 RPM ratio (pull-down/input).

As to “GATGATTGTTCTCCCAGCTGATGAATTGGGGCGGTCGAGTAAACAAATTTTCCTAATCTTTCTGTTCAAGCGCCATCTAC”, the binding signal is 0.782 RPM ratio (pull-down/input).
